Compound activity deposited in PubChem BioAssay by several laboratories.
Shown are actives, neighbours in structure and some others; about 3.2% of the full set was active somewhere.
Kir21 inh = blocks the mouse Kir2.1 inward-rectifier potassium channel | B-score at 10 µM | AID 1672 | HEK293-Kir2.1, FluxOR thallium flux fluorescence; active compounds read low | actives 0.85% (n = 310,000) | P35561;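 active = fluorescence ratio B-score at or below minus 3 SD of library scores, with starting-brightness B-score within 2 SD, cut at about -4.2 in these data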;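 also: channel flux triggered by added potassium and thallium sulfate stimulus; B-score of peak minus minimum fluorescence over baseline after thallium stimulus; more negative B-score means stronger Kir2.1 block with less thallium influx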
Rce1 inh = inhibitors of yeast Ras-converting enzyme; yeast membranes, quenched prenylated peptide cleavage fluorescence; calls only; actives 0.27% (n = 290,000);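 active = fall in fluorescence gain of 50% or more versus controls, with final raw signal at or below 3038400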
CHT inh = human CHT choline transport inhibition; CHT-expressing cells, membrane potential dye, choline response; active compounds read low; B-score at 10 µM; actives 0.86% (n = 310,000);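 active = B-score over 3 SD under the library average, and starting fluorescence ratio not unusually high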;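 also: choline stimulus applied at its EC90 after an EC20 pre-addition; B-score computed on integrated fluorescence ratio after choline addition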
Target sequence (Q9GZV3 whole entry, looked up): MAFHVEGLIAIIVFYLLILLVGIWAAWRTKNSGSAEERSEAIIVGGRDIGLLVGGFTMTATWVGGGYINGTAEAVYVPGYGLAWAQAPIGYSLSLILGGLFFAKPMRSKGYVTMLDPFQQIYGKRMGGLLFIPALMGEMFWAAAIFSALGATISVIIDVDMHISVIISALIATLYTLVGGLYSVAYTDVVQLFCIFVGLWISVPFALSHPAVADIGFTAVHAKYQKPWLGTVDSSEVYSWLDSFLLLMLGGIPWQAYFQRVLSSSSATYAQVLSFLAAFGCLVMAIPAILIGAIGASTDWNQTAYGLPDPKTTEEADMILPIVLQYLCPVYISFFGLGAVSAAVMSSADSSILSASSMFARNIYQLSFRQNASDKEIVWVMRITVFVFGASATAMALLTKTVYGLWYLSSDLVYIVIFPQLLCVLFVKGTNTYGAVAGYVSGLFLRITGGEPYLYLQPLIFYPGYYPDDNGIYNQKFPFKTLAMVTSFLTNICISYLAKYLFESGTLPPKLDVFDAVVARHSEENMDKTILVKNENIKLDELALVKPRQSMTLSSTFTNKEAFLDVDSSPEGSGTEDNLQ
CHT PAM = allosterically activates the human high affinity choline transporter. CHT-expressing cells, membrane potential dye, choline EC20; active compounds read high; LV-AA mutant CHT in HEK293 cells. B-score at 10 µM. actives 0.49% (n = 310,000);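 active = initial fluorescence not abnormally high and integrated response B-score, plate-corrected, over 3 SD above library mean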
TMEM16A act = activates or potentiates the mouse TMEM16A chloride channel; Q8BHY3; HEK293 TMEM16A/YFP-H148Q/I152L, iodide quench fluorescence; active compounds read low; B-score at 10 µM; actives 0.3% (n = 340,000);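 active = fluorescence-ratio B-score plate-corrected deviation score at least 3 library SD below zero, with starting fluorescence score within 5 deviations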;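 also: channel opened by trigger with iodide after compound preincubation; score built on the fluorescence ratio of max minus min over baseline; more negative score means more quench and so TMEM16A activation or potentiation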
TMEM16A inh = mouse TMEM16A channel inhibition, primary screen; Q8BHY3; AID 588511; HEK293 TMEM16A/YFP iodide influx fluorescence, ionomycin; actives 1.2% (n = 310,000); normalized B-score (activity score, 25-100; higher = stronger inhibition) at 10 µM;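 active = ratio plate-corrected score three or more library SD toward inhibition, starting fluorescence score within five deviations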;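 also: score derived from kinetic fluorescence span divided by baseline fluorescence per well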
TMEM16A reconf = re-confirmation of mouse TMEM16A chloride channel inhibitors; HEK293 TMEM16A/YFP-H148Q, iodide quench fluorescence; ionomycin added to raise cell calcium; actives 39% (n = 2,300); inhibition, % at 10 µM; shares compounds with TMEM16A inh;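 active = mean duplicate percent inhibition, scaled so buffer wells are 0 and the reference blocker 100, over three buffer SD above buffer mean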
HEK293 Ca mobil = counter-screen for TMEM16A inhibitors: effect on calcium mobilization. shares compounds with TMEM16A inh. TMEM16A/YFP HEK293, Fluo4 calcium mobilization. calcium response (% of ionomycin), % at 10 µM. actives 2% (n = 2,300);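 active = duplicate-averaged calcium signal over 20% of the ionomycin maximum, relative to buffer baseline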;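 also: each well's signal is peak minus trough fluorescence divided by its pre-addition baseline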
YFP-HEK293 quench = acts in parental YFP-HEK293 cells lacking TMEM16A, counter-screen; shares compounds with TMEM16A inh; iodide YFP quench, ionomycin; YFP ratio F(max-min)/F0 at 10 µM; 2,300 tested, under 10 active; AID 652233;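 active = yellow fluorescent protein signal ratio exceeding the buffer control mean by over 5 SD of those controls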;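 also: ratio is mean of duplicate wells from kinetic YFP trace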
ClC-1 inh = selectivity of TMEM16A inhibitors: inhibition of rat ClC-1 chloride channel; shares compounds with TMEM16A inh; CHO ClC-1-YFP, iodide influx fluorescence quench; iodide control reads 0, buffer control 100; ratio percent, % at 10 µM; 2,300 tested, under 10 active; AID 652236;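 active = duplicate-mean ratio percent above the mean of iodide-only control wells, which defines zero, plus 5 of their SD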;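 also: higher percent means stronger block of ClC-1 iodide influx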
Large screens that a line does not name were inactive (follow-up assays come after a bar, where shown).

COc1cccc2c1C(=O)C=C(C)C2=O	TMEM16A inh 25 | TMEM16A reconf inactive | HEK293 Ca mobil 24% | YFP-HEK293 quench inactive | ClC-1 inh inactive
Cc1cccc(C2c3[nH]c4ccccc4c3CCN2C(=O)c2ccc(=O)[nH]c2)n1 (configuration not stated)	none
CC1Cc2cc(-c3csc(NC(=O)Cc4cccs4)n3)ccc2N1S(C)(=O)=O (configuration not stated)	TMEM16A inh 25 | TMEM16A reconf 22% | HEK293 Ca mobil inactive | YFP-HEK293 quench inactive | ClC-1 inh inactive
CC1=CC(C)C(C(=O)O)C(C(=O)O)C1 (configuration not stated)	TMEM16A inh 100 | TMEM16A reconf inactive | HEK293 Ca mobil inactive | YFP-HEK293 quench inactive | ClC-1 inh inactive
COc1cccc(/C=C2/CN(C)CC3=C2OC(N)=C(C#N)C3c2cccc(OC)c2)c1 (configuration not stated)	none (no result: Rce1 inh) | TMEM16A reconf inactive | HEK293 Ca mobil inactive | YFP-HEK293 quench inactive | ClC-1 inh inactive
CCOC(=O)CSc1[nH]c2cc(OC)ccc2c1[N+](=O)[O-]	none
COc1nc(OC)nc(Oc2ccc(Cl)cc2[N+](=O)[O-])n1	none
CSCC[C@H](NS(=O)(=O)c1ccc(C)cc1)C(=O)N1CCC(C(=O)N[C@@H](Cc2ccc(O)cc2)C(=O)O)CC1	none
N#CC1=C(N)OC2=C(CCc3ccccc32)C1c1ccccc1 (configuration not stated)	TMEM16A inh 100 | TMEM16A reconf 52% | HEK293 Ca mobil inactive | YFP-HEK293 quench inactive | ClC-1 inh inactive
c1ccc2c(c1)ncn2CCCOc1ccc2c(c1)CCC2	TMEM16A inh 100 | TMEM16A reconf inactive | HEK293 Ca mobil inactive | YFP-HEK293 quench inactive | ClC-1 inh inactive
O=c1cc(N2CCN(c3ccc(F)cc3)CC2)[nH]c(=O)n1Cc1ccc(F)cc1	none
Cc1cc(C(=O)OCC(=O)Nc2cccc(S(=O)(=O)N(C)C)c2)c2ccccc2n1	none | TMEM16A reconf inactive | HEK293 Ca mobil inactive | YFP-HEK293 quench inactive | ClC-1 inh inactive
COc1ccc(CCNc2oc(COc3ccc(Br)cc3)nc2C#N)cc1OC	TMEM16A inh 100 | TMEM16A reconf inactive | HEK293 Ca mobil inactive | YFP-HEK293 quench inactive | ClC-1 inh inactive
Cc1cc(C)cc(NC(=S)N(Cc2ccc(Cl)cc2)Cc2ccc(C(=O)O)cc2)c1	none
O=C1CC(N2CCN(c3nc4ccccc4s3)CC2)C(=O)N1Cc1cccs1 (configuration not stated)	TMEM16A inh 100 | TMEM16A reconf 30% | HEK293 Ca mobil inactive | YFP-HEK293 quench inactive | ClC-1 inh inactive
O=c1[nH]c(CSc2ccccn2)nc2c1oc1ccccc12	none
CCCCSc1oc(-c2ccco2)nc1S(=O)(=O)c1ccccc1	TMEM16A inh 25 | TMEM16A reconf inactive | HEK293 Ca mobil inactive | YFP-HEK293 quench inactive | ClC-1 inh inactive
Cc1ccccc1-c1cc(-c2ccccc2O)n[nH]1	TMEM16A inh 25 | TMEM16A reconf inactive | HEK293 Ca mobil inactive | YFP-HEK293 quench inactive | ClC-1 inh inactive
N#C/C(=C\c1ccc(O)c(O)c1)S(=O)(=O)c1ccccc1	none | TMEM16A reconf 41.0% | HEK293 Ca mobil inactive | YFP-HEK293 quench inactive | ClC-1 inh inactive
CCC(C(=O)OCC(=O)Nc1cccc(C(C)=O)c1)c1ccccc1 (configuration not stated)	none (no result: Rce1 inh)
O=C(N1CCOCC1)N(CCN1CCOCC1)Cc1cccc2ccccc12	none
CCc1cccc2c(C=C(C#N)C#N)cn(CC(=O)N3CCCCCC3)c12	none
